The results in this text go back to the supplement of paper PMC10338343.

± gives the standard deviation. Whole data set: some 6,600 sequences, median “pre-steady-state target cleavage rate” near 0.07, cut for the highest 2% near 0.72. The list comes from a sample in which the highest values are over-represented; it also holds similar and randomly drawn sequences.

The assay concerns MIWI (PIWIL1) piRISC loaded with Kctd7 piRNA (30 nt). Kind of assay: pre-steady-state target cleavage rate (min^-1); MIWI and MILI are mouse PIWI proteins and EfPiwi is from a freshwater sponge; tags in brackets are library labels; higher = faster piRNA-guided slicing of the target. The settings on record: guide: Kctd7 piRNA 5'p-UGUUAAUCUCUCAGAGAAGGUGACAGUGAU; auxiliary factor: 500 nM mouse GTSF1. Here is the method:
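Cleave-'n-Seq: a library of target RNAs (target site embedded in constant flanks, ACAGCATTCCGCGTTAGTGATATCCG... 5' flank; DNA-blocked outside the site) at 0.1 nM was incubated with 1 nM active mouse MILI or MIWI piRISC (synthetic 5'-monophosphorylated piRNA guide) with or without 500 nM mouse GTSF1 at 33 °C for 1 min to 16 h. Uncleaved targets were sequenced and normalised to non-target controls, and the pooled three trials were fitted to a burst-and-steady-state model to give the pre-steady-state cleavage rate (min^-1; k3 is constrained to at most 1e-4). Sequence is the target site only; target names encode pairing extent (gX:gY) and contiguous / 1-mismatch / 2-mismatch / bulge geometry. Fits with R² ≤ 0 are excluded.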
Take UUCACUGUCACGUUCUCUCAGAGAUUAACA: the “pre-steady-state target cleavage rate” value was determined as 0.0729 ± 0.0078.
The result for UAGUGCGUCACCUUCUCUGAGAGAUUAACA reads 0.623 ± 0.04; that for UAGACUGUCACCUUUCUGAGAGAUUAACA, 0.5 ± 0.033.
In the case of UUCACUGUACCUUCUCUGAGAGAUUAACA it was 0.712 ± 0.036; in that of UAGACCUGUCACCUUCUCUGAGAGAUUAACA, 0.652 ± 0.043.
The result for UACACUGUCACCUUGACUGAGAGAUUUUGA reads 0.117 ± 0.039; that for AACACUGUCUCCUUCUCUGAGAGAUUAACA, 0.738 ± 0.039; that for UACACUGUCACGUUCUCUGAGAGAUUAACA, 0.743 ± 0.037.
On to UAGUCUGUCACCUUCUCUGAGAGAUAAUGA, for which the “pre-steady-state target cleavage rate” value was 0.0204 ± 0.0082.
As for UAGACUGUACACCUUCUCUGAGAGAUUAACA, the “pre-steady-state target cleavage rate” value came out at 0.779 ± 0.055.
In the case of UACACUGUCACUUUCUCUGAGAGAUUAACA it was 0.725 ± 0.025; in that of UAGACUGUCACCUACUCUGAGAGUUUAACA, 0.147 ± 0.023.
In the case of UUCACUGUCUCCUUCUCUGAGAGAUUAUGA it was 0.122 ± 0.034.
For the sequence UAGUGAGUGACCUUCUCAGAGAGAUUAACA, the “pre-steady-state target cleavage rate” value was 0.226 ± 0.026.
The result for UAGUCUGUCACCUUCACUGAGAGAUUUUGA reads 0.176 ± 0.046; that for UUGACUGUCACCUUCUCUGAGACAUUAACA, 0.0684 ± 0.0093; that for UAGACUGCACCUUCUCUGAGAGAUUAACA, 0.698 ± 0.046.
In the case of UACACUGUCACCUUCUCUGAGGGAUUAACA it was 0.611 ± 0.033.
As to UACACCGUCACCUUCUCUGAGAGAUUAACA, the “pre-steady-state target cleavage rate” value was determined as 0.78 ± 0.04.
On to UAGAGUGUCAGCUUCUCUGAGAGAUUAACA, for which the “pre-steady-state target cleavage rate” value came to 0.772 ± 0.044.
In the case of UAGACUGUCACACUUCUCUGAGAGAUUAACA, the “pre-steady-state target cleavage rate” value came out at 0.607 ± 0.04.
In the case of AGCACUGUCACCUUCUCUGAGAGAUUAACA it was 0.765 ± 0.044; in that of AUGACUGUCACCUUCUCUGUGAGAUUAACA, 0.278 ± 0.013.
The result for UAGUCUGUCACCUUCUCUGAGAGAUAUUCA reads 0.211 ± 0.045; that for UAGUCUGGUCACCUUCUCUGAGAGAUUAACA, 0.749 ± 0.046; that for UAGUGUGUCACCAUCUCUGAGAGAUUAACA, 0.609 ± 0.037.
As for UAGUGUGUCAGCUUCUCUGAGAGAUUAACA, the “pre-steady-state target cleavage rate” value turned out to be 0.561 ± 0.032.
In the case of UAGACUGUCACCUUCUCUGAGAGAUAAUCA it was 0.0918 ± 0.018.
AUGACUGUCACGUUCUCUGAGAGAUUAACA: the “pre-steady-state target cleavage rate” value turned out to be 0.755 ± 0.054.
Take AUCCCUGUCACCUUCUCUGAGAGAUUAACA: the “pre-steady-state target cleavage rate” value was 0.644 ± 0.051.
For the sequence UUCUACUGUCACCUUCUCUGAGAGAUUAACA, the “pre-steady-state target cleavage rate” value was found to be 0.677 ± 0.038.
In the case of UACACUGUCACCUUCUCUGAGAGAUGUAACA it was 0.386 ± 0.051; in that of AUCACUGUCACCUUCUCUCUGAGAUUAACA, 0.0402 ± 0.0095; in that of UAGUGACUCACCUUCUCUGACUGAUUAACA, 0.00516 ± 0.0026.
The result for UAGUGACUCACCAAGUCUGAGAGAUAUUGA reads below 0.0001.
In the case of UAGUGAGUCACGUUCUCAGAGAGAUUAACA it was 0.171 ± 0.017; in that of UAGUGACAGACCUUCCUCUGAGAGAUUAACA, 0.0189 ± 0.004; in that of UAGUGACUCACCUUCUCUGAGAGAUUAAGA, 0.194 ± 0.031.
As for UACAACUGUCACCUUCUCUGAGAGAUUAACA, the “pre-steady-state target cleavage rate” value was 0.744 ± 0.042.
UUCACUGACACCUUCUCUGAGAGUUUAACA: the “pre-steady-state target cleavage rate” value was determined as 0.591 ± 0.11.
As to UUCACUGUGCACCUUCUCUGAGAGAUUAACA, the “pre-steady-state target cleavage rate” value is 0.606 ± 0.05.
For UAGACUCGUCACCUUCUCUGAGAGAUUAACA, the “pre-steady-state target cleavage rate” value came to 0.687 ± 0.041.
Consider UAGACUGUCACCUCUCUGAGAGAUUAACA, for which the “pre-steady-state target cleavage rate” value was found to be 0.321 ± 0.036.
For UAGUGACAGUCCUUCUCUGAGAGUAUUAACA, the “pre-steady-state target cleavage rate” value came out at 0.0116 ± 0.0023.
UAGACUGUCACCUGCUCUGAGAGAUUAACA: the “pre-steady-state target cleavage rate” value stood at 0.77 ± 0.043.
UAGGCUGUCACCUUCUCUGAGAGAUUAACA: the “pre-steady-state target cleavage rate” value was determined as 0.803 ± 0.045.
As for UAGUGACUCACCUUCUCUGAGUGAUUAACA, the “pre-steady-state target cleavage rate” value was determined as 0.0244 ± 0.0052.
With UUCACUGUCACCUUACUCUGAGAGAUUAACA, the “pre-steady-state target cleavage rate” value worked out at 0.522 ± 0.026.
The result for UAGACUGUCACUUCUCUGAGAGAUUAACA reads 0.466 ± 0.041; that for UUCACUGUCACCUUCUCUCUCAGAUUAACA, 0.00363 ± 0.0035.
The result for UAGACUGUCACCUUCUCUCAGAGUUUAACA reads 0.0473 ± 0.0063; that for UAGUCUCUCACCUUCUCUGUGAGAUUAACA, 0.2 ± 0.015; that for UACACUGUCACAUUCUCUGAGAGAUUAACA, 0.676 ± 0.036.
As for UUCACUGUCACCUUCUCUCAGAGAUUUACA, the “pre-steady-state target cleavage rate” value stood at 0.0958 ± 0.015.
Consider UAGACUGUCACCUUCUCUGUGACAUUAACA, for which the “pre-steady-state target cleavage rate” value was found to be 0.0186 ± 0.0033.
Consider UUCACUGUCACCUUCUCUGAGAGUUUUACA, for which the “pre-steady-state target cleavage rate” value is 0.559 ± 0.12.
For the sequence UAGUCUGUCAACUUCUCUGAGAGAUUAACA, the “pre-steady-state target cleavage rate” value stood at 0.593 ± 0.024.
In the case of UAGUGACACACCUUCACUGAGAGAUAAACA it was 0.112 ± 0.022; in that of UAGACUGACACCUUCUCUGAGAGAUUAACA, 0.62 ± 0.035; in that of UUGACUGUCACCUACUCUGAGAGAUUAACA, 0.689 ± 0.041.
The result for UUCCUGUCACCUUCUCUGAGAGAUUAACA reads 0.633 ± 0.037; that for UAGUGUCUCAGCUUCUCUGAGAGAUUAACA, 0.437 ± 0.031.
UAGUGACAGACCUUCUCUGAGAGACUAACA: the “pre-steady-state target cleavage rate” value stood at 0.0225 ± 0.0061.
Regarding UACGACUGUCACCUUCUCUGAGAGAUUAACA, the “pre-steady-state target cleavage rate” value is 0.746 ± 0.07.
In the case of UUCACAGUCACGUUCUCUGAGAGAUUAACA it was 0.685 ± 0.027; in that of UAGACUGUCAGCUUCUCUGAGAGAUUAAGA, 0.0909 ± 0.017; in that of UACACUCUCACCUUCUCUGAGUGAUUAACA, 0.0216 ± 0.0064.
In the case of UAGUGACAGACCUUCUCUGAGACAUUAACA it was 0.039 ± 0.0076; in that of UUUCACUGUCACCUUCUCUGAGAGAUUAACA, 0.415 ± 0.04.
In the case of AUCAGACUCACCUUCUCUGAGAGAUUAACA it was 0.726 ± 0.045; in that of UACAUCUGUCACCUUCUCUGAGAGAUUAACA, 0.66 ± 0.027.
Consider UAGUCUGUCACAUUCUCUGAGAGAUUAACA, for which the “pre-steady-state target cleavage rate” value came to 0.607 ± 0.03.
